We go through 50 compounds from ChEMBL document CHEMBL3988442, “University of Dundee, Small-Polar-MMV Screening Library” (2021).

The whole screen tested about 69,000 compounds, of which about 1,000 (1.4%) showed an effect of 50% or more. What follows is part of a selection rich in strong results, with near analogues and random picks from the rest.

This experiment deals with Leishmania donovani. Briefly: Leishmania intramacrophage assay. The format is functional, organism-based. Set-up: scale not given: in the data most compounds retested in dose-response had high values.

As for `CCCOc1ccc(Cl)cc1CNc1ncnc2oc(C)nc12`, the “Percent Effect” value (30.3 µM, […]) came to 22.92%.
The same measure, in the same setting: in the case of `OCc1cn(Cc2cccc(F)c2)nn1` it was 6.732%.
Take `CCC(=O)c1ccccc1NN1c2ccccc2C(=O)C1(C)OC` (stereo not given): where the note is “30.3 µM, […]”, the “Percent Effect” value came out at 62.96%.
Still for that read-out and setting: then `COc1ccccc1C1(CNc2snc(Cl)c2C#N)CCCC1`, with 7.398%.
As to `Cn1cc(CN2CCC[C@]3(C[C@H](Oc4ncccc4F)CO3)C2)cn1.O=C(O)C(F)(F)F.O=C(O)C(F)(F)F`, for the setting “30.3 µM, […]”, the “Percent Effect” value was 42.35%.
Still for that read-out and setting: then `CC(C)(C)OC(=O)N[C@@H]1C[C@@H](O)CN(C(=O)c2cccc(F)c2)C[C@H]1O`, with 29.87%.
As to `CCCc1cc(C(=O)N2CCOC(c3nc(-c4cccs4)no3)C2)no1` (stereo not given), the “Percent Effect” value (30 µM, 30.03 µM) came out at 23.21%.
`Cc1ncnc(NCC(C)N(C)c2ccccc2)c1C` (stereo not given): the “Percent Effect” value (30.3 µM, […]) is listed as 57.28%.
Consider `CC(C)N(C)C(=O)C1CSCN1S(=O)(=O)c1ccccc1F` (stereo not given), for which the “Percent Effect” value (30.3 µM, […]) was 51.74%.
On the same count and under the same terms, in the case of `Cc1noc(C)c1CN(C)C(=O)c1nc(N2CCCC2)ncc1Cl` it was -8.961%.
The same measure, in the same setting: in the case of `COc1ncccc1C(=O)N1CCC2(CC1)CC(OC)CO2.O=C(O)C(F)(F)F` (stereo not given) it was 56.73%; in that of `Cc1ccc(CC(=O)NCC(O)c2ccc(Cl)cc2Cl)cn1` (stereo not given), -16.89%.
Same read-out and setting: in the case of `NCCc1nc(N(Cc2cncs2)C2CC2)c2ccccc2n1` it was -1.942%; in that of `O=C(c1cccnc1)N1CCC2(CC1)CCN(Cc1ccccn1)C2=O`, 28.38%.
For the compound `CN(C)c1ccc(CC(=O)N[C@@H]2CCNC[C@H]2O)cc1`, under “30 µM, 30.03 µM”, the “Percent Effect” value was -29.81%.
Take `Cc1ccccc1CC1(CO)CCCN(c2ncncc2C(C)C)C1` (stereo not given): the “Percent Effect” value (30.3 µM, […]) came to 60.98%.
Take `NC(=O)C1CCN(C(=O)Cc2ccc(Cl)c(Cl)c2)CC1`: for the setting “30.3 µM, […]”, the “Percent Effect” value is reported as 12.37%.
The same measure, in the same setting: then `Cc1noc(C)c1C(=O)N(C)C(C)c1cccnc1` (stereo not given), with -5.434%.
Regarding `CCC(=O)c1ccc(Br)cc1NN1c2cc(Br)ccc2C(=O)C1(C)OC` (stereo not given), the “Percent Effect” value (30.3 µM, […]) came out at 24.9%.
The same measure, in the same setting: in the case of `O=C(CCn1ccc2cc(Br)ccc21)NC[C@@H]1CCCN2CCCC[C@H]12` it was 94.12%; in that of `Cc1nn(CCC#N)c(C)c1CCC(=O)N(C)Cc1ccc(F)cc1F`, 2.715%.
The same measure, in the same setting: then `O=C(C(C1CC1)C1CC1)N1CCC(n2ccnn2)CC1`, with 12.14%.
Same read-out and setting: then `O=C(O)c1cnc(OCC2CC2)c(Br)c1`, with 4.629%; and `O=C([C@@H]1CCCO1)N1CCOCC2(CCN(Cc3cccnc3)C2)C1` (stereo not given in full), with 28.44%.
As for `NCc1ccccc1Sc1ccc(O)cc1.O=C(O)/C=C\C(=O)O`, the “Percent Effect” value (30.3 µM, […]) was 18.14%.
On the same count and under the same terms, in the case of `CCn1ccnc1CN(C)c1cc(C2CCCNC2)nc(C)n1` (stereo not given) it was -6.202%.
Same read-out and setting: then `Cc1ccsc1CNCCCOc1ccccn1`, with -17.78%; and `CCOc1ccc(CN(C)C(=O)c2nc(N3CCCC3)ncc2Cl)cc1`, with 58.99%.
Turning to `Cc1ccsc1CN(c1nc(CCN)nc2ccccc12)C1CC1`, the “Percent Effect” value (30.3 µM, […]) came to 40.33%.
Same read-out and setting: in the case of `CCS(=O)(=O)CC(=O)N1CCCC(c2noc(C(C)C)n2)C1` (stereo not given) it was 10.94%; in that of `CCOCCN1CCN(CC(O)c2ccc(C)c(C)c2)CC1` (stereo not given), 32.27%.
As for `Cc1nn(C)c(C)c1C1CCCN1C(=O)c1ccc2nnc(C)n2c1` (stereo not given), where the note is “30 µM”, the “Percent Effect” value is on record as 22.91%.
As for `CCC(CO)N(Cc1ccco1)C(=O)c1ccccc1SC` (stereo not given), the “Percent Effect” value (30.3 µM, […]) came out at 54.97%.
The same measure, in the same setting: in the case of `CCC(CO)N(Cc1ccco1)C(=O)c1cccc(C)c1O` (stereo not given) it was 10.11%.
Same read-out and setting: then `CCC(CO)N(Cc1ccco1)C(=O)c1ccccc1NC` (stereo not given), with 33.8%; and `CC(CNC1CCN(c2ccccn2)CC1)Oc1ccc(F)cc1` (stereo not given), with 19.84%; and `COc1ccc(C(C)CCNC2CCN(c3ccccn3)CC2)cc1` (stereo not given), with 60.53%.
On the same count and under the same terms, in the case of `FC(F)CN1CCC(NCCc2ccc(-n3cccn3)cc2)CC1` it was 23.28%.
With `CC(C)COCCNC1CCN(c2ccccn2)CC1`, the “Percent Effect” value (30.3 µM, […]) came out at 16.23%.
The same measure, in the same setting: in the case of `c1ccc(N2CCC(NCCc3ccc(-n4cccn4)cc3)CC2)nc1` it was 62.72%.
On the same count and under the same terms, in the case of `c1cnn(-c2ccc(CCNC3CCN(C4CC4)C3)cc2)c1` (stereo not given) it was -4.355%.
For the compound `O=C(O)C(F)(F)F.O=C(c1n[nH]c2c1CCN(Cc1nccs1)C2)N1CCCC1`, the “Percent Effect” value (30 µM, 30.03 µM) was 10.02%.
Take `COc1cccc(-n2cc(CN(C)Cc3ccnc(C(C)C)n3)cn2)c1`: for the setting “30.3 µM, […]”, the “Percent Effect” value worked out at 11.44%.
The same measure, in the same setting: then `CCOCC1CN(C(=O)Cc2ccccn2)Cc2cn(C)nc21` (stereo not given), with 5.026%; and `O=C(c1ccco1)N1CCOCC2(C1)CN(c1ccoc1)C(=O)CO2` (stereo not given), with 15.48%.
Still for that read-out and setting: then `CCn1cnnc1CCNC(=O)C1COc2ccc(OC)cc2C1` (stereo not given), with 15.43%.
On the same count and under the same terms, then `COc1nn(C)c2c1CCCN(C(=O)c1ccc3ccccc3n1)C2.O=C(O)C(F)(F)F`, with -11.56%; and `COc1nn(C)c2c1CCCN(C(=O)c1cccc3cccnc13)C2.O=C(O)C(F)(F)F`, with 75.35%; and `COc1nn(C)c2c1CCCN(C(=O)c1cccc(C)n1)C2.O=C(O)C(F)(F)F`, with 4.327%.
For the compound `Cc1nc2ccccc2c(=O)n1CCC(=O)N1CCCCCC1`, the “Percent Effect” value (30 µM) amounted to 21.32%.
